Source: PubChem BioAssay (National Center for Advancing Translational Sciences (NCATS))
LmPK inh: qHTS Assay for Inhibitors of Leishmania Mexicana Pyruvate Kinase (LmPK); Q27686; purified LmPK, Kinase-Glo ATP luminescence, 1 h; Potency, µM (series often up to 57.5 µM), usual class: inhibitors; hit rate 0.37% among 290,000; AID 1721, 2009
Target sequence (Q27686 whole entry, looked up): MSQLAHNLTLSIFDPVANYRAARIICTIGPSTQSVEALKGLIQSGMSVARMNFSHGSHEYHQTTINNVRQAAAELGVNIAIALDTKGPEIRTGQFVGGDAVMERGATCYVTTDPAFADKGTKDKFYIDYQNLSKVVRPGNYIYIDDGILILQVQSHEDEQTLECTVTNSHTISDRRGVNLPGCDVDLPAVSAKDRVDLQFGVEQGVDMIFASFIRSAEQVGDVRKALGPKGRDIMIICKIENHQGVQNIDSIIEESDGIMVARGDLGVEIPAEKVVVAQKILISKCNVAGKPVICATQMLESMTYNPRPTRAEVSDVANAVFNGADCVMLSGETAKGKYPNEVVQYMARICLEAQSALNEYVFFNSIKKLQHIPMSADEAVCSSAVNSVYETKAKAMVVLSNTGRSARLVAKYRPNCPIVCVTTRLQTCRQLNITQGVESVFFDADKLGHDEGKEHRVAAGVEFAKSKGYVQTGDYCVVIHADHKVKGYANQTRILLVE
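0.1 nM LmPK, 0.5 mM PEP, 0.1 mM ADP; 50 mM imidazole pH 7.2, 7 mM MgCl2, 50 mM KCl; 1 h RT. Kinase-Glo luminescence readout, normalized to no-enzyme (full inhibition) and uninhibited wells.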
Giardia FBPA inh: qHTS Assay for Inhibitors of Fructose-1,6-bisphosphate Aldolase from Giardia Lamblia. A8B2U2. purified Giardia FBPA. Potency, µM (series often up to 59.6 µM), actives largely listed as inhibitors. hit rate 0.71% among 290,000; note: nearly all actives have a fitted effect of over 55% in size
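40 nM FBPA preincubated 10 min at RT with compound (up to 57.5 uM final), then substrate plus GAPDH/TPI/NAD/arsenate coupling and diaphorase/resazurin added. Fluorescence read after 20 min at RT, 525/598 nm.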
CHX counter: Cycloheximide Counterscreen for Small Molecule Inhibitors of Shiga Toxin; hit rate 12% among 300,000; AID 2314, 2010; max response, %; cell reporter, cycloheximide protein synthesis inhibition counterscreen; in the data active = max response mostly above about 13%, no sharp cut-off; inactive = mostly below about 14%; note: read at 38.3 µM for the half of the compounds with a filed dose
NS1 inh: qHTS Assay for Inhibitors of Influenza NS1 Protein Function; hit rate 0.4% among 270,000; Potency, µM (highest dose often 46.1 µM); calls by dose curve; note: actives are rising curves; nearly all actives have a fitted effect of over 50% in size
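A cell-based growth assay was used: compounds that relieve NS1-induced slow growth of budding yeast raise OD600. Assay medium was yeast nitrogen base with ammonium sulphate and -URA supplement, pH 6.0, with 2% galactose.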
Shiga inhibitor: A qHTS for Small Molecule Inhibitors of Shiga Toxin | Vero cells, Shiga toxin protein synthesis inhibition reporter | inhibition, % at 38.7 µM | hit rate 9.2% among 290,000 | AID 2315, 2010; in the data active = inhibition mostly above about 28%, no sharp cut-off; inactive = mostly below about 43%
A number is an active result; . = inactive; ? = inconclusive; / = no result given; [ ] = remark or other dose. This is a sample that favours compounds with a hit; in the whole collection about 14% have one here. Unless noted, calls come from the whole dose curve; as a rule, active = well fitted curve in the direction sought with a large enough effect; inconclusive = small, poorly fitted or top-dose-only effect, or another doubt; inactive = no such curve, though single readings can be large; an effect the other way counts as inactive or inconclusive.

SMILES	LmPK inh	Giardia FBPA inh	CHX counter	NS1 inh	Shiga inhibitor
CC(=O)c1cccc(NC(=S)N2CCN(S(=O)(=O)c3ccc(F)cc3)CC2)c1	.	/	19	.	.
O=C(Nc1nc2ccccc2s1)NC1CCCCC1	.	.	40	.	125
O=C(O)c1[nH]c2c([N+](=O)[O-])cc([N+](=O)[O-])cc2c1C(=O)O	/	/	/	.	/
Cc1nc2cc(-c3ccccc3)ccc2o1	.	.	32.4	.	86.2
O=C1C2=CC[C@H]3C(=O)N(Cc4ccccc4)C(=O)[C@@H]3[C@@H]2[C@H](O)[C@@H]2O[C@H]12	/	.[12.9 µM]	/	/	/
COc1cc(/C=N/NC(=O)c2ccc(=O)[nH]n2)ccc1O	.	.	.	.	.
Cc1cc(C(=O)COc2cccc3cccnc23)c(C)n1C	.	.	.	.	.
COc1ccc(NC(=O)NC2CCCCCCC2)cc1OC	.	.	39	.	.
Cc1ccc(-c2nn3c(C)nnc3c3ccccc23)cc1S(=O)(=O)NCCO	.	.	.	.	.
CC(Nc1cccc(F)c1)C(=O)Nc1ccc(S(N)(=O)=O)cc1 (stereo not drawn)	.	.	.	/	.
CC(C)Sc1nc(NCc2ccco2)c2c3c(sc2n1)COC(C)(C)C3	.	.	21	.	92
O=C1C=CC(=Nc2cccc3c(N=C4C=CC(=O)O4)cccc23)O1	/	/	/	.	/
Cc1ccc(NC(=S)N2CCCC2)cc1C	.	/	25	.	.
Cc1ccc(-c2cc(NC(=O)c3ccccc3)on2)cc1	.	.	22.8	.	93.6
CCOC(=O)c1c(N)sc2c1CCC1C(=O)N(C3CCCCC3)C(=O)C21 (stereo not drawn)	.	.	32	.	.
O=C(Nc1ccc(Cl)cn1)Nc1ccccc1F	.	.	.	.	53
NC(N)=NCCCC(NC(=O)C(N)Cc1ccc(O)cc1)C(=O)O (stereo not drawn)	/	.	/	/	/
CCCCCCCCCCCCCCCC(=O)N[C@@H](COP(=O)(O)O)C(=O)O	/	?	.	/	.
COc1cc2c(cc1OC)C1(C)N(CC2)C(C(C)=O)=NN1c1ccc(Cl)cc1 (stereo not drawn)	.	.	.	.	.
N/C(=N\OC(=O)c1cccc2ccccc12)c1ccncc1	.	.	44.6	.	67.2
CCOC(=O)c1sc(NC(=O)c2ccco2)nc1C	.	.	.	.	.
O=C(Nc1ccc(Cc2ccc(NC(=O)C3CC3)cc2)cc1)C1CC1	.	.	.	/	.
COC(=O)C1=C[C@@H](C(=O)OC)[C@@H]2C3=C(C(=O)C2(C)C)[C@H](c2ccccc2)[C@@H]2C(=O)N(c4ccccc4)C(=O)[C@@H]2[C@@H]3C1	/	.	.	/	.
CC(=O)C1=C(O)C(=O)N(CCCN2CCOCC2)C1c1ccccc1[N+](=O)[O-] (stereo not drawn)	.	?	35	.	105
COc1ccc(NC(=O)c2cc3sccc3n2Cc2ccc(F)cc2)cc1OC	.	.	25	.	.
SMILES	LmPK inh	Giardia FBPA inh	CHX counter	NS1 inh	Shiga inhibitor
Cc1ccc(N(C(=O)Cn2nnc3ccccc32)C(C(=O)NCc2ccco2)c2ccc(C)o2)cc1 (stereo not drawn)	.	.	.	.	.
Clc1cccc(-c2cc3nc4c(c(N5CCNCC5)n3n2)CCCC4)c1	.	.	31.4	.	.
COc1cc(NC(=O)CCS(=O)(=O)c2ccc3c(c2)oc(=O)n3C)cc(OC)c1OC	.	/	.	.	.
CCOc1ccc(NC(=O)N2CCc3ccccc3C2)cc1	.	.	48	.	58
C=CCNC(=O)CCc1nnc(C2(c3ccc(Cl)cc3)CCC2)o1	.	.	55	.	85
COc1ccc(C(=O)NCCC2=CCCCC2)cc1OC	.	.	45.9	.	74.5
Cc1cc(C(=O)CN2C(=O)NC3(CCCc4ccccc43)C2=O)c(C)n1Cc1ccco1 (stereo not drawn)	.	.	.	.	.
Nc1nc(N)c2[nH]cnc2n1 (tested in a mixture with another compound)	/	/	/	.	/
CC(=O)C1=C(O)C(=O)N(C)C1c1ccccc1[N+](=O)[O-] (stereo not drawn)	.	?	17	.	.
S=C(N/N=C/c1ccccc1Cl)Nc1ccccc1	.	.	54	.	122
C/C(CC(=O)Nc1cc(C)ccn1)=N\NC(=O)COc1cccc(C)c1	.	.	31	.	.
N#Cc1c(N)c2ccccn2c1C(=O)c1ccc(Br)cc1	.	.	.	.	.
Cc1ccc(-c2nn3c(C)nnc3c3ccccc23)cc1S(=O)(=O)NCc1ccco1	.	.	50.8	.	37.1
Cc1ccc(-c2nnc(SCC(=O)N(C)C)nc2-c2ccc(C)cc2)cc1	.	.	.	.	.
O=C(COc1ccc2c(-c3ccccc3)cc(=O)oc2c1)N[C@H](Cc1c[nH]c2ccccc12)C(=O)O	.	.	.	.	.
O=C(Nc1ccc2c(c1)OCO2)N1CCCc2ccccc21	.	.	34.7	.	85.4
COc1cc(SC)ccc1C(=O)NCC1CCCCC1	.	.	28	.	75
COc1ccc(NC(=O)C2CCCO2)cc1Cl (stereo not drawn)	.	.	.	.	.
CC1(OC(=O)c2cnc3ccccc3n2)C(=O)C=C2C=C3CCCN3C=C2C1=O (stereo not drawn)	.[11.5 µM]	.[12.9 µM]	/	/	/
COCC(C)NC(=O)CCc1nnc(C2(c3ccc(Cl)cc3)CCC2)o1 (stereo not drawn)	.	.	30	.	41
O=C1N(c2ccccc2)CCN1c1ccccc1	.	.	38	.	/
O=C(Nc1nnc(SCc2ccc(F)cc2)s1)C1CC(=O)N(c2ccc3c(c2)OCCO3)C1 (stereo not drawn)	.	.	15.4	.	.
COc1ccc(-c2nc(SCC(=O)Nc3cc(C)on3)n[nH]2)cc1	.	.	.	.	.
O=S(=O)(c1cc(F)ccc1F)N1CCN2CCCC2C1 (stereo not drawn)	.	.	.	.	.
O=C(CCCSc1nc2ccccc2[nH]1)NCc1ccccc1F	.	.	.	/	.
SMILES	LmPK inh	Giardia FBPA inh	CHX counter	NS1 inh	Shiga inhibitor
O=C(NNC(=S)Nc1ccc(F)cc1F)c1ccco1	.	?	33.3	.	.
COc1ccc(OCCOC(=O)Nc2ccccc2)cc1	.	.	.	.	.
COc1cc(OC)cc(-c2n[nH]c(=S)n2-c2cc(OC)ccc2OC)c1	3.55µM	.	.	.	.
O=C(CCc1nnc(COc2ccccc2)o1)NCc1ccccc1	.	.	.	.	.
CCN(c1ccccc1)S(=O)(=O)c1ccc(NC(=S)NC(=O)c2cccs2)cc1	.	.	.	.	30
CCOC(=O)C1CCCN(c2ncnc3c2cnn3-c2ccc(Cl)cc2)C1 (stereo not drawn)	.	.	17	.	.
COc1ccc(-n2c(CCC(=O)O)ccc2-c2ccccc2)cc1	.	.	.	.	.
O=C(/C=C/c1ccc(F)cc1)c1ccc(N2CCOCC2)cc1	.	.	.	.	.
CN(C)CCCN(Cc1cc2cc3c(cc2[nH]c1=O)OCO3)C(=S)Nc1cccc(Cl)c1	.	.	.	.	.
Nc1ccc(Cc2nc3cc4ccccc4cc3[nH]2)cc1	.	.	45	.	52
CC(C)(C)NC(=O)c1sccc1C(=O)O	.	.	22.4	.	51.4
O=C(NCc1ccccc1)c1cccc(COc2ccc3c(c2)CCC3)c1	.	.	104	.	120
C=C(C)CNC(=O)CCc1nnc(C2(c3ccc(Cl)cc3)CCC2)o1	.	.	44	.	75
O=C(CSc1ccccc1)N1CCN(c2ccccn2)CC1	.	.	15	/	.
Cc1cc(=O)n2nc(-c3ccccc3)sc2n1	.	.	38.5	.	61.0
